Screening data deposited in PubChem by The Scripps Research Institute Molecular Screening Center.
This is a sample that favours compounds with a hit; in the whole collection about 3.5% have one here.
MITF primary: human MITF inhibition, primary screen; O75030; AlphaScreen MITF homodimerization, bead proximity signal; inhibition, % at 2.6 µM; actives 0.91% (n = 650,000); in the data active means inhibition above about 50%;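 further: 0% = vehicle wells with protein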
GPR151 ag: activators of human GPR151. PathHunter beta-arrestin GPR151 cells, luminescence. activation, % at 11.2 µM. actives 1% (n = 650,000); in the data active means activation above about 4.9%;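 further: 0% = median of compound wells and 100% = cells with positive control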
FBW7 activator: activators of human E3 ligase FBW7 | AlphaScreen FBW7–phospho-cyclin E peptide binding, activator screen | normalized activity (activation), % at 26.1 µM | Q969H0 | actives 0.13% (n = 650,000); in the data active means normalized activity above about 1.9%;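 further: purified mutant Fbw7 with reduced substrate affinity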
Target sequence (Q969H0 whole entry, looked up): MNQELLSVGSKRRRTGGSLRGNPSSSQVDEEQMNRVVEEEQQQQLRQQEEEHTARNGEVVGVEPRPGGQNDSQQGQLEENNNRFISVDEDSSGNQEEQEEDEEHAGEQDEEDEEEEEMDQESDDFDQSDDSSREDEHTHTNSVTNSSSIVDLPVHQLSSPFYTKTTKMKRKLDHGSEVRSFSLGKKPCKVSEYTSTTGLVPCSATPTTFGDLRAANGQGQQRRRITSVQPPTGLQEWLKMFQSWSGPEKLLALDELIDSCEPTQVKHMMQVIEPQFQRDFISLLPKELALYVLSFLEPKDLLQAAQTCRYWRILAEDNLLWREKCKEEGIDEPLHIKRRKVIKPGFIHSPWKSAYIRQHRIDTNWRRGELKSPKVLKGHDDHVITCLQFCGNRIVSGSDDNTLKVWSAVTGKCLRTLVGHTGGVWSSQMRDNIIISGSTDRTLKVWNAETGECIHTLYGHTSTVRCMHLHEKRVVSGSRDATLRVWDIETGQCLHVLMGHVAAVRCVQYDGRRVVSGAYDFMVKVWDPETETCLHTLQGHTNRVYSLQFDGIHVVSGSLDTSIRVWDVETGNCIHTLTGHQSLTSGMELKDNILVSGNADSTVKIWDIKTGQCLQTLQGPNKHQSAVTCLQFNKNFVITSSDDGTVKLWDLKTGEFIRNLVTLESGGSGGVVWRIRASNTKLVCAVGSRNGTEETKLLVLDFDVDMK
TEAD-YAP inh: TEAD-YAP interaction inhibition. inhibition, % at 9.12 µM. HEK-TIYL cells, TEAD-Gal4/YAP UAS-luciferase luminescence. actives 1.4% (n = 640,000); in the data active means inhibition above about 32%;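 further: 0% = median of test compound wells and 100% = reference inhibitor wells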
* = called active by the depositor.

SMILES | MITF primary | GPR151 ag | FBW7 activator | TEAD-YAP inh
Cc1cccc(OCCCCN2CCNCC2)c1 | 14 | 2 | 0 | -3
CCc1ccc(-c2cc(C(=O)N3CCN(Cc4ccccc4)CC3)c3ccccc3n2)cc1 | 17 | 0 | 0 | 65*
COc1ccc(CNC(=O)CCCn2c(SCC(=O)NC3CCCCC3)nc3cc4c(cc3c2=O)OCO4)cc1 | -8 | 1 | 0 | 0
CCCN(CCC)CCCn1cnc2c([nH]c3ccc(F)cc32)c1=O | 9 | 5 | 0 | 6
CCOc1ccc(CN2CCN(Cc3cnc(N4CCOCC4)s3)CC2CCO)cc1 (stereo not drawn) | 2 | 0 | 0 | 6
Cc1ccc(NC(=O)CC2Sc3ccccc3NC2=O)c([N+](=O)[O-])c1 (stereo not drawn) | 2 | 1 | 0 | 48*
COc1ccc(CCNC(=O)c2cnc(Nc3ccc(-n4ccnc4)cc3)s2)cc1 | 4 | 1 | 0 | -2
CC1=Nc2cc(C(=O)NCCN(C)C)ccc2Sc2ccc(Cl)cc21 | -6 | 0 | 0 | 56*
O=C(Nc1ccc(S(=O)(=O)NC2CCCCC2)cc1)c1ccncc1 | 2 | 2 | 0 | 2
COc1cccc(-c2ccc3nnc(SCC(=O)N4CCN(c5ccccc5)CC4)n3n2)c1 | 13 | -1 | 1 | 33*
Cc1ccccc1OCC(=O)Oc1ccc(N2C(=O)C3CCCCC3C2=O)cc1 (stereo not drawn) | 10 | 2 | 0 | 1
CCC(C)(C)c1ccc(OCCCC[n+]2cccc(C)c2C)c(C(C)(C)CC)c1 | -15 | 1 | 0 | 88*
Cc1cccc(C(=O)Nc2sc3c(c2C(=O)O)CCCC3)c1 | 0 | -6 | 0 | 70*
COc1cccc(NC(=O)c2sc(NC(=O)/C=C/c3ccccc3)nc2C)c1 | -8 | -1 | 0 | 55*
O=C(Nc1ccc(N2CCOCC2)cc1)c1cccc(-n2ncc3c2CCNC3)c1 | 1 | 0 | 0 | 0
CC1CCCCN1C(=O)c1ccc(S(=O)(=O)c2cccc(Cl)c2)c([N+](=O)[O-])c1 (stereo not drawn) | 3 | 0 | 0 | 38*
COc1cc(/C=N/O)ccc1OCc1ccc(C(=O)O)cc1 | 20 | -9 | 0 | 94*
Cc1ccc(N2CC(=O)Nc3ccccc3S2(=O)=O)cc1C | 17 | 1 | 0 | 52*
Cc1ccc(-c2noc(N=O)c2NO)cc1 | -3 | 1 | 0 | 36*
CCn1c2ccccc2n2cc(-c3ccc(Br)cc3)nc12 | -11 | 3 | 2.3* | -12
CC(=O)c1ccc(C(=O)Nc2sc3c(c2C#N)CCN(Cc2ccccc2)C3)cc1 | 7 | 1 | 0 | 9
Cc1ccc(CCC(=O)Nc2ncc(Cc3ccccc3Cl)s2)o1 | -5 | 0 | 0 | 56*
CCN(CC)c1nc(Nc2ccc(N3CCOCC3)cc2)nc(Nc2ccc(C(F)(F)F)cc2)n1 | -5 | -1 | 0 | 3
Cc1cc(C)nc(SCC(=O)Nc2ccnc3ccccc23)n1 | 14 | 1 | 0 | 41*
COc1ccc(-c2cnc3ccc(NCCCO)nn23)cc1OC | -11 | 0 | 1 | 36*
SMILES | MITF primary | GPR151 ag | FBW7 activator | TEAD-YAP inh
O=C1CCCN1CCn1cnc2c(NCCc3ccc(O)cc3)nc(N3CCC(N4CCOCC4)CC3)nc21 | -6 | 1 | 0 | 9
CC(=O)Nc1ccc(S(=O)(=O)c2ccc([N+](=O)[O-])cc2)cc1 | -6 | -2 | 0 | 2
COc1ccc(-c2cn3cc(C)ccc3n2)cc1F | 1 | -6 | 0 | 68*
O=C(/C=C/Nc1ccccc1F)c1cccs1 | 10 | -1 | 0 | 38*
CC(=O)Nc1ccc(Nc2nc(-c3ccccc3)nc3c2ncn3-c2ccsc2)cc1 | -13 | 0 | 0 | 37*
O=C(Nc1ccc2c3c(cccc13)CC2)c1cc(I)ccc1Cl | -13 | -1 | 0 | 17
CCOc1ccc(C2NN=C(c3ccccc3)S2)cc1 (stereo not drawn) | 1 | -6 | 0 | 71*
CN1CCN(C(c2ccc(F)cc2)c2nnnn2C2CCCC2)CC1 (stereo not drawn) | 9 | -1 | 0 | 6
COc1cccc(C2=CC(c3ccccc3OC(F)F)n3ncnc3N2)c1 (stereo not drawn) | 6 | -1 | 0 | 52*
C[C@H]1C(=O)N(C)CCN1C(=O)c1cc(COc2cccc3cnccc23)on1 | -10 | 2 | 0 | 36*
CCOc1ccccc1OCCCN1CCCCC1 | 32 | -1 | 0 | 14
COc1ccc(S(=O)(=O)Nc2ccc(C)cn2)cc1 | 11 | -2 | 2.5* | -9
Cc1cc([N+](=O)[O-])ccc1-c1ccc(/C=C2/C(=O)NC(=O)N(Cc3ccco3)C2=O)o1 | 68* | -2 | 0 | -3
COc1cccc(-c2nc3ccccc3c(=O)n2NC(=O)/C=C/c2ccc(Cl)cc2)c1 | -5 | -1 | 0 | 7
COc1ccc(N=Cc2c(O)n(-c3ccc(C)cc3)c(=S)[nH]c2=O)cc1 | -5 | 1 | 0 | 12
COc1cccc(/C=N/Nc2ncc(C)c(=O)[nH]2)c1O | 86* | 2 | 0 | 87*
CN1CCN(CCC(=O)N/N=C/c2cccc(Br)c2)CC1 | 40 | 0 | 0 | 12
COc1ccccc1N1CCN(C(=O)COc2cccc(C)c2C)CC1 | 18 | 0 | 0 | 4
CC(C)n1cnc2c(NCCO)nc(-c3cccc(N)c3)nc21 | 12 | 4 | 0 | -5
Cc1cc(C)cc(NS(=O)(=O)c2ccc3c(c2)OCCCO3)c1 | 0 | 2 | 0 | 4
CCN(c1ccc(C)c(C)c1)S(=O)(=O)c1ccc2c(c1)oc(=O)n2C | 6 | -1 | 0 | 16
CS(=O)(=O)N(CC(=O)NC1CC2CCC1C2)c1cc(Cl)c(Cl)cc1Cl (stereo not drawn) | 4 | 1 | 0 | 5
O=C1C2C3C=CC(CC3)C2C(=O)N1n1cnnc1 (stereo not drawn) | 16 | 2 | 1 | 0
CCCCc1ccc(C(=O)Oc2ccc(-c3ccc(CCC)cn3)cc2)cc1 | -4 | 0 | 0 | 70*
O=C(O)C/C(=C\c1ccc(N2CCOCC2)cc1)c1nc2ccccc2s1 | -4 | -1 | 0 | 75*
SMILES | MITF primary | GPR151 ag | FBW7 activator | TEAD-YAP inh
O=C1N[C@@H](Cc2c[nH]c3ccccc23)C(=O)N2CCN(C(=O)c3cccc(F)c3F)C[C@H]12 | 5 | 1 | 0 | -4
CCC(=O)NC(c1ccc(Cl)cc1)c1cc(Cl)c2cccnc2c1O (stereo not drawn) | -2 | -1 | 0 | -2
COc1ccc(CN2CCN(C(=O)c3cccc(OC)c3)CC2)cc1 | 27 | 1 | 0 | 6
Cc1ccc2nc(Cn3cnc4ccccc43)cc(=O)n2c1 | -3 | 2 | 0 | -29
COC(=O)C1=CN(Cc2ccc(F)cc2)C=C(C(=O)OC)C1c1ccc(OCc2ccccc2)c(OC)c1 | 1 | 0 | 1 | 0
Cc1ccc(CN2CCN(c3ccccn3)CC2)cc1 | 44 | 0 | 1 | 6
O=C(NC(c1ccc(Cl)cc1)c1ccc2cccnc2c1O)c1ccccc1 (stereo not drawn) | 17 | 0 | -1 | 75*
COc1ccc(S(=O)(=O)Nc2ccc3c(c2)n(C)c(=O)n3C)cc1 | -3 | 1 | 0 | 11
